pS6 MEF inh – inhibitors of mTORC1 signaling in Tsc2-/- p53-/- MEF cells; Tsc2-/- p53-/- MEF, phospho-rpS6 immunofluorescence/PI, 24 h; Potency, µM (series often up to 38.3 µM), for the others: top-dose activity change, negative = inhibition, actives largely listed as inhibitors; 0.78% of 44,000 active;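 also: plate controls were DMSO for no effect and rapamycin for full effect; nearly all actives have a fitted effect of over 50% in size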
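Compounds act on Tsc2-/-, p53-/- fibroblasts carrying an empty vector for 24 h before fixation and dual staining for phospho-S6 and DNA (propidium iodide). Values are percentages of cells above a rapamycin-defined pS6/PI threshold.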
S16 F2sN tox – toxic to S16 Pmp22-F2sN Schwann cells. S16 Pmp22-F2sN Schwann cells viability, CellTiter-Glo, 24 h. Potency, µM (top dose mostly 57.5 µM), for the others: at the highest dose activity change, negative = cytotoxicity, hits mostly cytotoxic. 0.48% of 43,000 active; also: % is scaled to controls: 0 for no effect and ±100 for the full control effect; nearly all actives have a fitted effect of over 65% in size
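Viability was measured by CellTiter-Glo luminescence (15 min, room temperature). This followed 24 h at 37 °C of compound exposure (23 nL pin transfer) in S16 Pmp22-F2sN Schwann cells, 500-1,000 per well.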
PMP22 txn prim – PMP22 gene transcription modulation | S16 Pmp22-F2sN Schwann cells (luciferase reporters placed in the Pmp22 gene), FLuc/NLuc coincidence luminescence, 24 h | Potency, µM (highest dose often 57.5 µM), without a hit: at the top dose activity change, negative = inhibition, actives largely listed as inhibitors | 2% of 43,000 active | AID 1508649; active = clear falling dose curves in both reporters; inconclusive = both reporters move, but less clearly or upward; inactive = either reporter flat; the % is the NLuc reporter signal; also: % is scaled to controls: 0 for no effect and ±100 for the full control effect
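S16 Schwann cells carrying FLuc/NLuc coincidence reporter in the Pmp22 3' UTR treated with compound 24 h at 37C; FLuc then NLuc luminescence read sequentially by dual-luciferase reagents.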
FH mod – Identification of activators of human fumarate hydratase by quantitative high-throughput screening. 0.22% of 54,000 active. Potency, µM (top dose mostly 79.9 µM), without a hit: at the highest dose activity change, negative = inhibition, hits mostly inhibitors. FH coupled MDH/diaphorase resazurin fluorescence, 15 min. AID 1347055, 2019; also: % is scaled to controls: 0 for no effect and ±100 for the full control effect; the screen sought activators but most active calls are inhibition curves; nearly all actives have a fitted effect of over 45% in size
Target sequence (P07954 whole entry, looked up): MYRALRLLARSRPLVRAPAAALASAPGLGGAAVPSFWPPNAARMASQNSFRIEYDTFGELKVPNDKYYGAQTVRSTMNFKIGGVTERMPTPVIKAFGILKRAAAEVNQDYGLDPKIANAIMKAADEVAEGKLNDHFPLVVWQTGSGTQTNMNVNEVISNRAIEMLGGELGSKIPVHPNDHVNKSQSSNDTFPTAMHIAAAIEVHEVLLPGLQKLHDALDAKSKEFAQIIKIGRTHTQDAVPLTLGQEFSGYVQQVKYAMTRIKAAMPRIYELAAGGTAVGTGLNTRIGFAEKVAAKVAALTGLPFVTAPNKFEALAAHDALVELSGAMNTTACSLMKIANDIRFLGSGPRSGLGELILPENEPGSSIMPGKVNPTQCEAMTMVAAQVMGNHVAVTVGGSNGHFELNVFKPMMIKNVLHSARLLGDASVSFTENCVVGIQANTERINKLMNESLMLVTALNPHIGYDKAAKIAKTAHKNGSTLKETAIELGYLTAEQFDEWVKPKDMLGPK
HTT-AS act – activators of huntingtin-antisense promoter activity | 0.24% of 48,000 active | HEK293 HTT-AS promoter firefly luciferase reporter, 24 h; response scale: percent change from vehicle, -100% = no light | Potency, µM (highest dose often 57.5 µM), for the others: at the top dose activity change, positive = activation, most hits filed as activators | AID 1508624; also: nearly all actives have a fitted effect of over 55% in size
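HEK293 cells carrying firefly luciferase reporters were seeded at 2,500 per well in Opti-MEM and cultured for 24 h. They were then treated with compounds at up to 57.5 uM final for 24 h at 37 degrees C before Dual-Glo luminescence readout.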
HTT promoter inh – HTT promoter inhibition | HEK293 HTT promoter firefly luciferase reporter, 24 h | Potency, µM (doses to about 57.5 µM), for the others: at the top dose activity change, negative = inhibition, usual class: inhibitors | 0.93% of 48,000 active | AID 1508623; also: nearly all actives have a fitted effect of over 50% in size
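Luminescence was read after Dual-Glo reagent and a 10 min room-temperature incubation. Values were normalized to vehicle (0% activity) and zero RLU (-100% activity). Reporter HEK293 cells had been exposed to compounds (up to 57.5 uM final) for 24 h.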
* marks the source's active call; other numbers are inactive results; [ ] = another dose, or the depositor's remark. A selection: hits, their analogues and other compounds. The true share with any hit is near 3.3%. Unless noted, calls follow the shape of the dose curve; as a rule, active = well fitted curve in the direction sought with a large enough effect; inconclusive = small, poorly fitted or top-dose-only effect, or another doubt; inactive = no such curve, though single readings can be large; an effect the other way counts as inactive or inconclusive. Potency is read from the fitted curve at half-maximal effect.

How did Cc1cccc(C(=O)Nc2ccccc2-c2nc(-c3ccccc3)no2)c1 do in these assays?
pS6 MEF inh: -9.3%; S16 F2sN tox: 1.3%; PMP22 txn prim: -13.5%; FH mod: 1.4%; HTT-AS act: -1.8%; HTT promoter inh: 9.9%

How did COc1c(C(C)C)c(O)c(O)c2c1C(OC)[C@H]1OC(=O)[C@@]23CCCC(C)(C)[C@H]13 (some centres undefined) do in these assays?
FH mod: 13.2µM*

How did O=C1NC(=O)/C(=C/c2ccc3nccc(-c4ccncc4)c3c2)S1 do in these assays?
FH mod: 31.6µM*

What do the screens show for `CCOc1ccccc1NC(=O)c1sc2nc(C)cc(C)c2c1N`?
pS6 MEF inh: 2.8%; S16 F2sN tox: -1.7%; PMP22 txn prim: inconclusive; FH mod: -18.0%; HTT-AS act: 3.7%; HTT promoter inh: 13.5%

What do the screens show for `Cc1cc(S(=O)(=O)NCC(c2ccco2)S(=O)(=O)c2cccs2)ccc1F` (centres undefined)?
pS6 MEF inh: -12.6%; S16 F2sN tox: 10µM*; PMP22 txn prim: 8.97µM*; FH mod: -3.1%; HTT-AS act: -4.3%; HTT promoter inh: -31.6%

How did O=C(Nc1ccccc1F)c1ccc2c(Cl)c3c(nc2c1)CCC3 do in these assays?
pS6 MEF inh: -0.2%; S16 F2sN tox: -0.2%; PMP22 txn prim: inconclusive; FH mod: inconclusive; HTT-AS act: -68.5%; HTT promoter inh: 12.6µM*

Results for CCN(CCCNC(=O)c1cc2c(=O)[nH]c3ccc(C)cc3c2s1)Cc1ccccc1 ?
pS6 MEF inh: 18.5µM*; S16 F2sN tox: inconclusive; PMP22 txn prim: inconclusive; FH mod: inconclusive; HTT-AS act: -25.8%; HTT promoter inh: -20.9%

How did Cc1ccc(NC(=O)CCc2c(C)nc3cc(-c4ccccc4)nn3c2C)cc1F do in these assays?
pS6 MEF inh: 1.9%; S16 F2sN tox: 15.0%; PMP22 txn prim: -6.0%; FH mod: -8.5%; HTT-AS act: -70.9%; HTT promoter inh: 2µM*

How did Nc1c(S(=O)(=O)O)cc(Nc2ccc(Nc3nc(Cl)nc(Nc4ccc(S(=O)(=O)O)cc4)n3)c(S(=O)(=O)O)c2)c2c1C(=O)c1ccccc1C2=O do in these assays?
FH mod: 5.01µM*

How did Cc1cccc(CS(=O)(=O)c2ncc(Cl)c(C(=O)Nc3nnc(C(C)C)s3)n2)c1 do in these assays?
pS6 MEF inh: 16.5µM*; S16 F2sN tox: inconclusive; PMP22 txn prim: 9.58µM*; FH mod: 17.4%; HTT-AS act: -94.6%; HTT promoter inh: inconclusive

What do the screens show for `O=C(O)c1ccc(S(=O)(=O)N(Cc2ccc(OC(F)(F)F)cc2)c2ncc(C(F)(F)F)cc2Cl)cc1`?
FH mod: -12.6%

Results for Cc1cc(C)cc(NC(=O)Cn2cc(C(=O)C3CCCCC3)c3ccccc32)c1 ?
pS6 MEF inh: -25.3%; S16 F2sN tox: 2.1%; PMP22 txn prim: inconclusive; FH mod: -0.4%; HTT-AS act: -23.1%; HTT promoter inh: -28.2%

What do the screens show for `CC(C)=C[C@@H]1[C@H](CO[C@@H]2O[C@H](CO)[C@@H](O)[C@H](O)[C@H]2O)C1(C)C`?
FH mod: 6.3%[53.3 µM]

What do the screens show for `Cc1cccc(C)c1Nc1c(-c2ccc(O)cc2)nc2sccn12`?
pS6 MEF inh: -29.9%; S16 F2sN tox: 15.2%; PMP22 txn prim: inconclusive; FH mod: 31.6µM*; HTT-AS act: -16.4%; HTT promoter inh: -13.3%

How did COc1ccc(C2=CC(c3ccccc3F)n3ncc(C(=O)Nc4ccc(C)cc4)c3N2)cc1 (centres undefined) do in these assays?
pS6 MEF inh: -4.4%; S16 F2sN tox: -13.7%; PMP22 txn prim: inconclusive; FH mod: -30.6%; HTT-AS act: 15.2%; HTT promoter inh: -0.1%

Results for Cc1cc(S(=O)(=O)NCC(c2ccco2)S(=O)(=O)c2ccccc2)ccc1F (centres undefined) ?
pS6 MEF inh: -4.3%; S16 F2sN tox: inconclusive; PMP22 txn prim: -26.6%; FH mod: -4.0%; HTT-AS act: -9.5%; HTT promoter inh: inconclusive

What do the screens show for `COc1cccc(N2CCN(S(=O)(=O)c3ccc(-c4cnc(C5CC5)o4)cc3)CC2)c1`?
pS6 MEF inh: 0.0%; S16 F2sN tox: 15.8µM*; PMP22 txn prim: inconclusive; FH mod: -4.4%; HTT-AS act: -15.6%; HTT promoter inh: -21.9%

Results for Cc1cc(CO)c(O)c(C(=O)CC2CC(=O)NC(=O)C2)c1 ?
FH mod: -0.8%

What do the screens show for `CC(=O)c1c(OCCN2CCCCC2)c(OCCC(C)c2ccc(F)cc2)c2oc(C)nc2c1C` (centres undefined)?
FH mod: -1.7%

What do the screens show for `C=C1C(=O)OC[C@@H]1C/C=C(\C)CC1CC(C)C(=O)O1` (some centres undefined)?
FH mod: 5.5%

What do the screens show for `C=C(C)[C@@H]1CC[C@](C)(O)[C@@H](OC(=O)c2ccccc2)C1`?
FH mod: 2.6%

Results for Cc1nc2cc(-c3ccccc3)nn2c(C)c1CCC(=O)N1CCN(c2ccc(F)cc2)CC1 ?
pS6 MEF inh: -11.7%; S16 F2sN tox: -2.2%; PMP22 txn prim: inconclusive; FH mod: -21.8%; HTT-AS act: -75.4%; HTT promoter inh: 2µM*

How did COc1cc(NC(=O)CCCSc2nc(-c3ccco3)cc(C(F)(F)F)n2)cc(OC)c1OC do in these assays?
pS6 MEF inh: -0.4%; S16 F2sN tox: inconclusive; PMP22 txn prim: inconclusive; FH mod: -21.6%; HTT-AS act: -31.2%; HTT promoter inh: inconclusive

Results for O=c1cc(-c2ccccc2)nc2cc(-c3ccc(F)cc3)[nH]n12 ?
pS6 MEF inh: -24.6%; S16 F2sN tox: 25.1µM*; PMP22 txn prim: -9.1%; FH mod: -9.5%; HTT-AS act: 0.2%; HTT promoter inh: 6.0%

Screening data as filed in PubChem.
